This passage reports outcome and AC50 results from PubChem BioAssay (EPA / NIEHS).

Results filed as inconclusive are left out. Calls of active or inactive are those of the source. How the source made its calls, unless noted: active means hit-call score of the fitted dose curve at least 0.9, where 1 is the maximum; inconclusive means response in the unintended direction; inactive means score below 0.9.

What is called AC50 is the concentration at which the activity in the assay is half-maximal.

Test [1] can be described thus: ATG_TAL_CIS: Attagene CIS-FACTORIAL HepG2 Assay for human TAL Basal Promoter (AID 2282966; active means hit-call score of the fitted dose curve at least 0.9, where 1 is the maximum; inactive means score below 0.9;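 further: background control endpoint measuring basal TAL promoter reporter mRNA not a specific factor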). Conditions: HepG2 Attagene cis-factorial TAL promoter reporter; actives raise or lower the signal. An outline of the steps: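 Steps: transfect HepG2 with multiple reporter transcription units; dose 24 h; isolate RNA, reverse-transcribe, PCR-amplify, label with 6-FAM, digest with HpaI; resolve by capillary electrophoresis. Bidirectional fitting against DMSO baseline.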

Test [2] can be described thus: ATG_VDRE_CIS: Attagene CIS-FACTORIAL HepG2 Assay for human Vitamin D Receptor Element (VDRE) (AID 2282968; active means hit-call score of the fitted dose curve at least 0.9, where 1 is the maximum; inactive means score below 0.9). The settings on record: HepG2 VDRE cis-reporter transcription, actives raise or lower the signal. The method, boiled down: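 Cell-based multiplexed reporter format in human liver HepG2 cells, 24 h post-dose. Fluorescence from capillary electrophoresis of reporter cDNA gives the signal, with DMSO as negative control and baseline.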

The target in test [3] is Nuclear receptor subfamily 1 group I member 3 (Homo sapiens) (UniProt Q14994). The experiment in a line: ATG_CAR_TRANS: Attagene TRANS-FACTORIAL HepG2 Assay for human Constitutive Androstane Receptor (CAR) (AID 2282969).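 Further: activators raise reporter mRNA above DMSO so AC50 marks induction.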 The settings on record: HepG2 Attagene TRANS-FACTORIAL CAR reporter. An outline of the steps: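 HepG2 cells transiently transfected with GAL4-UAS reporter units; TRANS format reads activity of exogenous chimeric NR-Gal4 protein. After 24 h dosing, reporter mRNA quantified by RT-PCR, 6-FAM labelling and capillary electrophoresis; gain of signal fitted against DMSO.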

Test [4] deals with X-box-binding protein 1 (Homo sapiens) (UniProt P17861). Nature of the test: ATG_Xbp1_CIS: Attagene CIS-FACTORIAL HepG2 Assay for human X-box Binding Protein 1 (XBP1) (AID 2282972; active means hit-call score of the fitted dose curve at least 0.9, where 1 is the maximum; inactive means score below 0.9). Conditions: HepG2 XBP1 cis-element reporter, Attagene multiplex; actives raise or lower the signal. The method, boiled down: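 HepG2 cells transiently transfected with cis-regulated multiple reporter transcription units; endogenous transcription factor activity measured 24 hours after chemical dosing. Reporter mRNA quantified by RT-PCR, 6-FAM primer extension, HpaI digestion and capillary electrophoresis; bidirectional fitting versus DMSO.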

Test [5] is described as follows: ATG_M_19_TRANS: Attagene TRANS-FACTORIAL HepG2 Assay for M19 Transcription Factor (Internal Marker) (AID 2282974). Conditions: HepG2 Attagene TRANS-FACTORIAL M19 internal marker reporter. An outline of the steps:
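24 h chemical exposure of transiently transfected HepG2 (MRTU library). RNA → oligo(dT) RT → PCR → 6-FAM labelling → HpaI cut → CE fluorescence. Positive-direction fit vs DMSO baseline; background internal-marker readout.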

Test [6] is described as follows: ATG_GAL4_TRANS: Attagene TRANS-FACTORIAL HepG2 Assay for GAL4 (Internal Marker) (AID 2282976). The settings on record: HepG2 Attagene TRANS GAL4 internal marker reporter. An outline of the steps: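 Liver HepG2 line bearing multiplexed GAL4-UAS reporter constructs; 24 h chemical treatment. Transcripts were quantified as fluorescent fragments on capillary electrophoresis after RT-PCR and HpaI cut, with activity fitted upward from DMSO.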

The target in test [7] is Glucocorticoid receptor (Homo sapiens) (UniProt P04150). The experiment in a line: ATG_GR_TRANS: Attagene TRANS-FACTORIAL HepG2 Assay for human Glucocorticoid Receptor (GR) (AID 2282978).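 Further: activators score as hits since higher reporter transcript over DMSO is fitted.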 The settings on record: HepG2 Attagene TRANS GR reporter, mRNA transcription. The method, boiled down:
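Transient MRTU transfection of HepG2 (GAL4-UAS reporters, exogenous NR-GAL4 chimeras), 24 h dosing. Readout: reporter transcript via RT-PCR + capillary electrophoresis fluorescence. Positive direction vs DMSO baseline.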

For test [8], the target named is Bile acid receptor (Homo sapiens) (UniProt Q96RI1). Nature of the test: ATG_FXR_TRANS: Attagene TRANS-FACTORIAL HepG2 Assay for Farnesoid X Receptor (FXR) (AID 2282979).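 Further: hits raise reporter mRNA above DMSO so AC50 marks FXR activation.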 Conditions: HepG2 Attagene TRANS FXR-GAL4 reporter transcription. The method, boiled down: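 After 24 h chemical treatment of transfected HepG2 cells, GAL4-UAS reporter transcripts driven by an exogenous FXR-GAL4 fusion were measured by RT-PCR and capillary electrophoresis. Increases over DMSO were fitted.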

For test [9], the target named is Oxysterols receptor LXR-alpha (Homo sapiens) (UniProt Q13133). Nature of the test: ATG_LXRa_TRANS: Attagene TRANS-FACTORIAL HepG2 Assay for human Liver X Receptor alpha (LXRa) (AID 2282980). Conditions: HepG2 Attagene TRANS reporter, LXRa transactivation. The method, boiled down:
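In this multiplexed TRANS system, compounds act on HepG2 cells carrying GAL4-UAS reporter units and a receptor-GAL4 fusion for 24 h. Induced reporter RNA is amplified, fluorescently labelled and sized by capillary electrophoresis, with DMSO as baseline.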

Test [10] has as its target Oxysterols receptor LXR-beta (Homo sapiens) (UniProt P55055). Nature of the test: ATG_LXRb_TRANS: Attagene TRANS-FACTORIAL HepG2 Assay for human Liver X Receptor beta (LXRb) (AID 2282981). Conditions: HepG2 Attagene TRANS GAL4-LXRb reporter, mRNA. An outline of the steps: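 Gain-of-signal mRNA reporter endpoint, DMSO as negative control. Transiently transfected HepG2 cells carrying the NR-Gal4 chimera and GAL4-UAS reporter units were treated 24 h; transcripts quantified by RT-PCR and capillary electrophoresis fluorescence.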

Test [11] in a line: ATG_M_06_TRANS: Attagene TRANS-FACTORIAL HepG2 Assay for M06 Transcription Factor (Internal Marker) (AID 2282983). Conditions: HepG2 Attagene TRANS M06 internal marker reporter. An outline of the steps:
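Internal-marker background readout from a multiplexed TRANS reporter system in HepG2; 24 h dosing; mRNA induction quantified by RT-PCR plus capillary electrophoresis fluorescence; DMSO as negative control and baseline.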

Test [12] is described as follows: ATG_M_32_TRANS: Attagene TRANS-FACTORIAL HepG2 Assay for M32 Transcription Factor (Internal Marker) (AID 2282984).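 Further: transcript level of a background control reporter unit measured by RT-PCR and capillary electrophoresis.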 The settings on record: HepG2 Attagene TRANS M32 internal marker reporter. An outline of the steps: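 Capillary electrophoresis of 6-FAM-labelled reporter fragments gives the signal; data fitted for gain over DMSO negative control. Source: HepG2 cells bearing transient multiple reporter transcription units, 24 h exposure.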

The target in test [13] is Transcriptional activator Myb (Homo sapiens) (UniProt P10242). The experiment in a line: ATG_Myb_CIS: Attagene CIS-FACTORIAL HepG2 Assay for human Myeloblastosis (Myb) Proto-Oncogene Transcription Factor (AID 2282986; active means hit-call score of the fitted dose curve at least 0.9, where 1 is the maximum; inactive means score below 0.9). Conditions: HepG2 Attagene CIS-FACTORIAL Myb reporter transcription; actives raise or lower the signal. An outline of the steps:
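HepG2, transient MRTU transfection (cis-element promoters, endogenous TF activity), 24 h compound exposure. Readout: reporter mRNA via RT-PCR, 6-FAM labeling, HpaI digest, capillary electrophoresis. Gain/loss fit vs DMSO.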

Test [14] addresses Nuclear respiratory factor 1 (Homo sapiens) (UniProt Q16656). The experiment in a line: ATG_NRF1_CIS: Attagene CIS-FACTORIAL HepG2 Assay for human Nuclear Respiratory Factor 1 (NRF1) Orphan Gene (AID 2282987; active means hit-call score of the fitted dose curve at least 0.9, where 1 is the maximum; inactive means score below 0.9). The settings on record: HepG2 NRF1 cis-element reporter, Attagene multiplex; actives raise or lower the signal. An outline of the steps:
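Endogenous NRF1-driven reporter transcription measured in transiently transfected human HepG2 liver cells. Readout: reporter mRNA by RT-PCR and capillary electrophoresis with fluorescence detection, 24 h post-dosing. Gain or loss of signal fitted relative to DMSO baseline.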

Test [15] in a line: ATG_NFI_CIS: Attagene CIS-FACTORIAL HepG2 Assay for human Nuclear Factor I (NFI) (AID 2282989; active means hit-call score of the fitted dose curve at least 0.9, where 1 is the maximum; inactive means score below 0.9). The settings on record: HepG2 cis-regulatory reporter, NFI response element transcription; actives raise or lower the signal. An outline of the steps: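 Multiplexed cis-reporter system in human HepG2 cells reports native TF activity as reporter mRNA induction 24 h post-dose. Fragments labelled with 6-FAM, HpaI-digested and resolved by capillary electrophoresis; activity fitted both directions versus DMSO.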

Test [16] addresses Steroid hormone receptor ERR1 (Homo sapiens) (UniProt P11474). Nature of the test: ATG_ERRa_TRANS: Attagene TRANS-FACTORIAL HepG2 Assay for human Estrogen-Related Receptor alpha (ERRa) (AID 2282971). The settings on record: HepG2 Attagene TRANS reporter, ERRa transactivation. An outline of the steps: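 Signal gain relative to DMSO for an ERRa-Gal4 chimeric receptor, read as reporter mRNA by RT-PCR/capillary electrophoresis. Human HepG2 liver cells, transient multiplex reporter transfection, 24 h chemical exposure.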

In test [17] the target is Hepatocyte nuclear factor 4-alpha (Homo sapiens) (UniProt P41235). The experiment in a line: ATG_HNF4a_TRANS: Attagene TRANS-FACTORIAL HepG2 Assay for human Hepatocyte Nuclear Factor 4 alpha (HNF4a) (AID 2282982). The settings on record: HepG2 HNF4a transactivation reporter, mRNA readout. An outline of the steps:
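Gain-of-signal mRNA induction, relative to DMSO vehicle, was read after 24 h compound treatment of HepG2 cells bearing transfected GAL4-UAS reporters. Detection used RT-PCR, 6-FAM primer extension and capillary electrophoresis.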

Test [18] addresses Nuclear receptor subfamily 4 group A member 2 (Homo sapiens) (UniProt P43354). Nature of the test: ATG_NURR1_TRANS: Attagene TRANS-FACTORIAL HepG2 Assay for human Nuclear Receptor Related Protein 1 (NURR1) (AID 2282985). The settings on record: HepG2 Attagene TRANS reporter, mRNA readout. The method, boiled down: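 HepG2 / transient MRTU transfection / 24 h compound exposure / RT-PCR + CE fluorescence of reporter mRNA / gain-of-signal vs DMSO.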

In test [19] the target is Estrogen-related receptor gamma (Homo sapiens) (UniProt P62508). The experiment in a line: ATG_ERRg_TRANS: Attagene TRANS-FACTORIAL HepG2 Assay for human Estrogen-Related Receptor gamma (ERRg) (AID 2282977).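 Further: hits increase reporter signal over DMSO so potencies reflect activators.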 Conditions: HepG2 Attagene TRANS reporter, ERRg transactivation. An outline of the steps:
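HepG2 cells transiently transfected with multiplexed GAL4-UAS reporter units and chimeric NR-Gal4 constructs were exposed to test chemicals for 24 h. Reporter mRNA was measured by RT-PCR, 6-FAM primer extension, HpaI digestion and capillary electrophoresis; gain-of-signal versus DMSO.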

Sequence of Oxysterols receptor LXR-beta (Homo sapiens) (P55055 whole entry, looked up, the tested form may be a part): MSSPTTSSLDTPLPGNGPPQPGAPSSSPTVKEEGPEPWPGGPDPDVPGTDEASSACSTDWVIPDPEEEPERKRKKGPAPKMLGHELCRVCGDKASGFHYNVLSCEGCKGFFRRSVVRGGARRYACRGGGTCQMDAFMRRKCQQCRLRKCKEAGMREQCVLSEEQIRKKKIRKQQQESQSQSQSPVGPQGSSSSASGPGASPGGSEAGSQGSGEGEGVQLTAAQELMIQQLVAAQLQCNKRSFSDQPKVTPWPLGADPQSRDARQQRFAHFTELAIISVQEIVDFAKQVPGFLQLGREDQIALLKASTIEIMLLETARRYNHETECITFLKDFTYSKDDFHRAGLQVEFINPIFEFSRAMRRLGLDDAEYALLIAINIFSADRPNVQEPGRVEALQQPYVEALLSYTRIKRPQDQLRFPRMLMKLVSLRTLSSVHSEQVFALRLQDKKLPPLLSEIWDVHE
Sequence of Nuclear respiratory factor 1 (Homo sapiens) (Q16656 whole entry, looked up): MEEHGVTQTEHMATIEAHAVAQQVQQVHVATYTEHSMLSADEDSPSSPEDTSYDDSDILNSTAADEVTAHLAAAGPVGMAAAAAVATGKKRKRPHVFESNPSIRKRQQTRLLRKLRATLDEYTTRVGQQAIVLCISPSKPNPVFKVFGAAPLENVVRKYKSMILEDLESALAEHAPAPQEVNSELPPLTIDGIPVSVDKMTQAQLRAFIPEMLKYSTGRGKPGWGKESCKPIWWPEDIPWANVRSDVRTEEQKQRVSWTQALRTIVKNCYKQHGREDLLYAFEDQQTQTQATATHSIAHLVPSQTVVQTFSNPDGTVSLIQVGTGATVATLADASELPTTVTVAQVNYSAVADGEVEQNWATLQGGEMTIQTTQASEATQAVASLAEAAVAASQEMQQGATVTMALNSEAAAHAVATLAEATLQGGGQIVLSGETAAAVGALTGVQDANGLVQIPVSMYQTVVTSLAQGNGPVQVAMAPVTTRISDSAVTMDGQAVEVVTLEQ
Sequence of Oxysterols receptor LXR-alpha (Homo sapiens) (Q13133 whole entry, looked up, the tested form may be a part): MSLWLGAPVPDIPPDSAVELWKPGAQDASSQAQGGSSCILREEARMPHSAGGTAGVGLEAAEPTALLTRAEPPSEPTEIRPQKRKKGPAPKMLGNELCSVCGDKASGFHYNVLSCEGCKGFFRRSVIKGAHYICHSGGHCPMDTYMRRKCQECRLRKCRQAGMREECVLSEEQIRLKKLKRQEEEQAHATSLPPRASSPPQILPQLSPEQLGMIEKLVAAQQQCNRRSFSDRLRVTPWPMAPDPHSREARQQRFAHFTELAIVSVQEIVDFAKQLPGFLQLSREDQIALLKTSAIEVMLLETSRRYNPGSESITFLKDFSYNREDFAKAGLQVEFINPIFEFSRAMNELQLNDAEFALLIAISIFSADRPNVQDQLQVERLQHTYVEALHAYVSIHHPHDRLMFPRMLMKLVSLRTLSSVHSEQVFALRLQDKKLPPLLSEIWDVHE
Sequence of Bile acid receptor (Homo sapiens) (Q96RI1 whole entry, looked up, the tested form may be a part): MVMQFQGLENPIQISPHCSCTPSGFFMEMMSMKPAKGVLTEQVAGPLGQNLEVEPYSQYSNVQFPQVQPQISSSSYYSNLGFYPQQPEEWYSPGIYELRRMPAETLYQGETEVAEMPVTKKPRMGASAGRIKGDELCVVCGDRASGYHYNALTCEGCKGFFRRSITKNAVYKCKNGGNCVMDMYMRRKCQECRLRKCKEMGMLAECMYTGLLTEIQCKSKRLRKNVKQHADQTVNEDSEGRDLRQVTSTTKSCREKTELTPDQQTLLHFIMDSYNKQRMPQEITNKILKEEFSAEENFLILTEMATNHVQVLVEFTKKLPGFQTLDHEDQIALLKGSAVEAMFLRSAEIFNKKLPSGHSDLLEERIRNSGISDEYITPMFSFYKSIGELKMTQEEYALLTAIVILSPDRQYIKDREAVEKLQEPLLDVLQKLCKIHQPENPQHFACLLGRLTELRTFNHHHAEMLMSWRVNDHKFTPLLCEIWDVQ
Sequence of Glucocorticoid receptor (Homo sapiens) (P04150 whole entry, looked up, the tested form may be a part): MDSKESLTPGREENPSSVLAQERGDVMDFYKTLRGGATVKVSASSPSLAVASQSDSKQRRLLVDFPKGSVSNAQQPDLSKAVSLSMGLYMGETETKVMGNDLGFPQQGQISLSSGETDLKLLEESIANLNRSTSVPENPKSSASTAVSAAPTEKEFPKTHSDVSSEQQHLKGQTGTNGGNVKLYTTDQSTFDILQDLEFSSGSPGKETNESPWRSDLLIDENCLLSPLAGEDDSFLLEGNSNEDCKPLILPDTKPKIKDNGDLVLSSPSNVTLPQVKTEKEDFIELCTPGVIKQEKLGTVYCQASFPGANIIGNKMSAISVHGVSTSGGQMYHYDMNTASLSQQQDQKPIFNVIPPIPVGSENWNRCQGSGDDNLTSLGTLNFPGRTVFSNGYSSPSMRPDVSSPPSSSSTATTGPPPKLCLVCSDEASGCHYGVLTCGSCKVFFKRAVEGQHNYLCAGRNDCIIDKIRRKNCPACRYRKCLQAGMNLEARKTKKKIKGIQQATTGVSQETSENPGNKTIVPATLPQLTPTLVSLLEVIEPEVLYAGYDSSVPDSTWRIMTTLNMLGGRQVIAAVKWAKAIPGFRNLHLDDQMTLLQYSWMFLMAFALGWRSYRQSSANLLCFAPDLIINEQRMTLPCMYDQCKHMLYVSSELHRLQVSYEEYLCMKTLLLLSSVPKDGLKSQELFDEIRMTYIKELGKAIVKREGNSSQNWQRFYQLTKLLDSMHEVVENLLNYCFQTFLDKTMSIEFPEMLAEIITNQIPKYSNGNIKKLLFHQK
Sequence of Nuclear receptor subfamily 1 group I member 3 (Homo sapiens) (Q14994 whole entry, looked up, the tested form may be a part): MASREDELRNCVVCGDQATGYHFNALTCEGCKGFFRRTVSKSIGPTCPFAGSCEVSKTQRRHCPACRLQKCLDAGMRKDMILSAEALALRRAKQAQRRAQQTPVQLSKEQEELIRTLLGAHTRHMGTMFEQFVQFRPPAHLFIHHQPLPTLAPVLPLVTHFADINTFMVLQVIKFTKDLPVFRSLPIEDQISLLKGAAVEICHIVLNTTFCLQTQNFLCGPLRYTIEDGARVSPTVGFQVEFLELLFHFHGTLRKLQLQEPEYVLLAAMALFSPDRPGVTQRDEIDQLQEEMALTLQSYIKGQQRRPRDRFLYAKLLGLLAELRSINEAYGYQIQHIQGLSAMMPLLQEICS
Sequence of Nuclear receptor subfamily 4 group A member 2 (Homo sapiens) (P43354 whole entry, looked up): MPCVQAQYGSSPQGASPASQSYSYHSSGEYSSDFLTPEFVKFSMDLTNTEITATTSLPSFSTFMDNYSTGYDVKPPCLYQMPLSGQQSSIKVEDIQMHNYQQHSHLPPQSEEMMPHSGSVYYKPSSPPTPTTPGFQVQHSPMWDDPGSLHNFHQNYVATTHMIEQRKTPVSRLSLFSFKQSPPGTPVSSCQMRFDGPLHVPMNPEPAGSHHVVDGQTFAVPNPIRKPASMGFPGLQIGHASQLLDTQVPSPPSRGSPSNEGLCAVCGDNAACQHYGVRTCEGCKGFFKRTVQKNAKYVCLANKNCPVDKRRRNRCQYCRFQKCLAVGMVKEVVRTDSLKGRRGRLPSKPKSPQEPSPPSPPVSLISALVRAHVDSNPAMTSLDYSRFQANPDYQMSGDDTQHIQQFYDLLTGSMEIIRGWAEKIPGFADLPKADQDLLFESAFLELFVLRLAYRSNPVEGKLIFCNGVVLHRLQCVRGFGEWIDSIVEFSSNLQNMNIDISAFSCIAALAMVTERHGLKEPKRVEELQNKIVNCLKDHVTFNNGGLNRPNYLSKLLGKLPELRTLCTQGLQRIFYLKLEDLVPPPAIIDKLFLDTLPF
Sequence of X-box-binding protein 1 (Homo sapiens) (P17861 whole entry, looked up): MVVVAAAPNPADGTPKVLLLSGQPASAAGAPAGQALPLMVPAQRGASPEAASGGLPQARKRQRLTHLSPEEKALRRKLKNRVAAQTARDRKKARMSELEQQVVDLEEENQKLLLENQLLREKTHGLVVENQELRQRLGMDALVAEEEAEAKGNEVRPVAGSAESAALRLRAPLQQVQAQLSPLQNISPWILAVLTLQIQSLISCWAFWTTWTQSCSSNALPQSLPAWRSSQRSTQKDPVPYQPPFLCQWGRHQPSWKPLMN
Sequence of Hepatocyte nuclear factor 4-alpha (Homo sapiens) (P41235 whole entry, looked up, the tested form may be a part): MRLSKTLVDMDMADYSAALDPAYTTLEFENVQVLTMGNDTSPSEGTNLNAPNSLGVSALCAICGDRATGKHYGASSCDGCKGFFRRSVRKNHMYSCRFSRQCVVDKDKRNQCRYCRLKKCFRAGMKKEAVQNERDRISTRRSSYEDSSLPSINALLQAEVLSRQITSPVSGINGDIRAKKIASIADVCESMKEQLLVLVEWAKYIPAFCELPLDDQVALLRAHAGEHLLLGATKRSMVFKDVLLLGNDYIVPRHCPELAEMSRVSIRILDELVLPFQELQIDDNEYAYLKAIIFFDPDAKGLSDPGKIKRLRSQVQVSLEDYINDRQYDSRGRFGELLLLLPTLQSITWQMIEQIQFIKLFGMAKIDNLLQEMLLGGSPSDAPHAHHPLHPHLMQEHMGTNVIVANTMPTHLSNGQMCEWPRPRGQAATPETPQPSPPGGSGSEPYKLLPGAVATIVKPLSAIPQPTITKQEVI
Sequence of Transcriptional activator Myb (Homo sapiens) (P10242 whole entry, looked up): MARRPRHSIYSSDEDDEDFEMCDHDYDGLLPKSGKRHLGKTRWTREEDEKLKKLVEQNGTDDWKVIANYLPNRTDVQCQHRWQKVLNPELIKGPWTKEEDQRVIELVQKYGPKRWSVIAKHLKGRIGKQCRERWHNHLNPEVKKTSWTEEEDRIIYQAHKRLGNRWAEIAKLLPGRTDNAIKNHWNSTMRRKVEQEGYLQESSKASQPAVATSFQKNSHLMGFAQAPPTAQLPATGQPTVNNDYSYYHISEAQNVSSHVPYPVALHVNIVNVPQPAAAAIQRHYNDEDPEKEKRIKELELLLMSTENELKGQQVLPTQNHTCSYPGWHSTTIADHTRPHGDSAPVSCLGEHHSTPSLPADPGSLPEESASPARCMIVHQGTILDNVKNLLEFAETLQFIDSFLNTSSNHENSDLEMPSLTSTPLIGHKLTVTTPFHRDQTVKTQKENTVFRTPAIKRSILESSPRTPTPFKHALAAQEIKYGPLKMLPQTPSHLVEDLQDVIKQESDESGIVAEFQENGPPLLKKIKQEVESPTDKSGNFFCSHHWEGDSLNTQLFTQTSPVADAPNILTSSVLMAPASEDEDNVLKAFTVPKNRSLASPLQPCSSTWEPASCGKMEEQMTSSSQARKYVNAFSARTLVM

For the compound `CC(=O)O[C@H]1C[C@@H]2CC[C@@]1(C)C2(C)C`, the call in [1], in test [2], in [3], in [4], in test [5] and in test [6] was inactive. The compound was classed as inactive in test [7], in [8], in test [9], in [10], in [11] and in [12]. Besides, the call in test [13], in test [14] and in [15] was inactive.
On to `OCCCCC(O)CO` (configuration not stated), for which the compound was called inactive in test [1], in test [2], in [16], in test [4], in [5] and in test [6]. For the same compound, the call in test [7], in test [11], in [14] and in test [15] was inactive.
On to `C=C(C)[C@@H]1CC=C(C)C(=O)C1`, for which the compound was called inactive in test [1], in test [2], in test [5], in [7], in [9] and in [10]. The compound was classed as inactive in test [17], in test [18], in test [13], in test [14] and in [15].
Consider `O=C(Nc1ccc([N+](=O)[O-])cc1)Nc1ccc([N+](=O)[O-])cc1` (tested in a mixture with another compound), for which the call in test [1], in test [2], in test [7], in test [8], in test [9] and in [11] was inactive. In addition, the compound was classed as inactive in [12], in test [13], in test [14] and in test [15].
Turning to `CC(O)C1CCCCC1` (configuration not stated), the outcome in [1], in test [2], in [3], in test [16], in test [6] and in [19] was inactive. Moreover, the result in test [7], in test [9], in test [10], in test [11], in test [12] and in test [13] was inactive. The call in test [14] and in test [15] was inactive.
Consider `COc1ccc(N=Nc2cc(C)c(N=Nc3ccc(S(=O)(=O)O)cc3)cc2OC)cc1`, for which the compound was classed as inactive in [1], in test [2], in test [3], in test [4], in test [5] and in test [17]. Moreover, the compound was classed as inactive in test [12] and in test [13]. In addition, the values for the AC50 in [14] and in test [15] were 71.8 µM (active) and 149 µM (active), respectively.
For the compound `O=P(O)(O)O`, the outcome in test [1], in [2], in [4], in test [5], in test [6] and in [7] was inactive. For the same compound, the result in test [17], in test [11], in test [18], in [13] and in test [14] was inactive.
With `CCCCCCC(C)Nc1ccc(Nc2ccccc2)cc1` (configuration not stated), the call in [1], in [4], in [7], in test [8], in test [9] and in [11] was inactive. The compound was classed as inactive in test [13], in test [14] and in test [15]. Moreover, the AC50 was 2.32 µM (active) in [2] and 39.5 µM (active) in test [18].
